# The supplement of paper PMC8728848
# Shown is part of a subset that was picked to be rich in the strongest signals.
# Legend:
# Assay in all cases: glycan array binding signal (z-score within array); higher = stronger binding
# Details in all cases: glycan notation: IUPAC condensed, linker removed
# [1] = tested on: Fuc(a1-2)Gal(b1-3)GlcNAc(b1-3)GalNAc
# Summary of the method: (§1)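 Glycan array binding is given as a within-array Z-score, which can be read as non-binding when negative. The arrays, 3228 of them, came from the Consortium for Functional Glycomics database and were retained only where the protein sequence was available. Z-scores were averaged across arrays of the same protein sequence at different concentrations or buffers and across linkers.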
# [2] = tested on: Fuc(a1-2)Gal(b1-3)GlcNAc(b1-3)[Gal(b1-4)GlcNAc(b1-6)]Gal(b1-4)Glc
# Summary of the method: as §1
# [3] = tested on: Fuc(a1-2)Gal(b1-3)[Fuc(a1-4)]GlcNAc
# Summary of the method: as §1
# [4] = tested on: Fuc(a1-2)Gal(b1-4)GlcNAc(b1-2)[Fuc(a1-2)Gal(b1-4)GlcNAc(b1-4)]Man(a1-3)[Fuc(a1-2)Gal(b1-4)GlcNAc(b1-2)Man(a1-6)]Man(b1-4)GlcNAc(b1-4)GlcNAc
# Summary of the method: as §1
# [5] = tested on: Fuc(a1-2)Gal(b1-3)GalNAc
# Summary of the method: as §1
# [6] = tested on: Fuc(a1-2)Gal(b1-3)GlcNAc(b1-2)Man(a1-3)[Fuc(a1-2)Gal(b1-3)GlcNAc(b1-2)Man(a1-6)]Man(b1-4)GlcNAc(b1-4)[Fuc(a1-6)]GlcNAc
# Summary of the method: as §1
# [7] = tested on: Fuc(a1-2)Gal(b1-4)Glc6S
# Summary of the method: as §1
# [8] = tested on: Fuc(a1-2)Gal(b1-4)GlcNAc(b1-3)GalNAc
# Summary of the method: as §1
# [9] = tested on: Fuc(a1-2)Gal(b1-3)GalNAc(b1-3)Gal
# Summary of the method: as §1
# [10] = tested on: Fuc(a1-2)Gal(b1-3)GlcNAc(b1-2)Man(a1-3)[Fuc(a1-2)Gal(b1-3)GlcNAc(b1-2)Man(a1-6)]Man(b1-4)GlcNAc(b1-4)GlcNAc
# Summary of the method: as §1
# [11] = tested on: Fuc(a1-2)Gal(b1-4)GlcNAc(b1-2)Man(a1-3)[Fuc(a1-2)Gal(b1-4)GlcNAc(b1-2)Man(a1-6)]Man(b1-4)GlcNAc(b1-4)[Fuc(a1-6)]GlcNAc
# Summary of the method: as §1
# [12] = tested on: Fuc(a1-2)Gal(b1-3)GlcNAc(b1-3)[Fuc(a1-2)Gal(b1-3)GlcNAc(b1-6)]GalNAc
# Summary of the method: as §1
# [13] = tested on: Fuc(a1-2)Gal(b1-3)[Fuc(a1-4)]GlcNAc(b1-2)Man(a1-3)[Fuc(a1-2)Gal(b1-3)[Fuc(a1-4)]GlcNAc(b1-2)Man(a1-6)]Man(b1-4)GlcNAc(b1-4)[Fuc(a1-6)]GlcNAc(b1-4)[Fuc(a1-6)]GlcNAc
# Summary of the method: as §1
# [14] = tested on: Fuc(a1-2)Gal(b1-4)GlcNAc(b1-3)Gal(b1-4)GlcNAc(b1-3)Gal(b1-4)GlcNAc
# Summary of the method: as §1
# [15] = tested on: Fuc(a1-2)Gal(b1-3)GlcNAc
# Summary of the method: as §1
# [16] = tested on: Fuc(a1-2)Gal(b1-4)GlcNAc(b1-3)Gal(b1-4)GlcNAc
# Summary of the method: as §1
# [17] = tested on: Fuc(a1-2)Gal(b1-3)GlcNAc6S
# Summary of the method: as §1
# [18] = tested on: Fuc(a1-2)Gal(b1-4)GlcNAc(b1-3)Gal(b1-4)GlcNAc(b1-2)Man(a1-3)[Fuc(a1-2)Gal(b1-4)GlcNAc(b1-3)Gal(b1-4)GlcNAc(b1-2)Man(a1-6)]Man(b1-4)GlcNAc(b1-4)GlcNAc
# Summary of the method: as §1
# [19] = tested on: Fuc(a1-2)Gal(b1-3)GlcNAc(b1-3)[Fuc(a1-3)[Gal(b1-4)]GlcNAc(b1-6)]Gal(b1-4)Glc
# Summary of the method: as §1
# [20] = tested on: Fuc(a1-2)Gal(b1-3)[Fuc(a1-4)]GlcNAc(b1-2)Man(a1-3)[Fuc(a1-2)Gal(b1-3)[Fuc(a1-4)]GlcNAc(b1-2)Man(a1-6)]Man(b1-4)GlcNAc(b1-4)GlcNAc
# Summary of the method: as §1
substance,measurement,setting,value
AgI/II Vhelical-GFP (Streptococcus mutans),glycan array binding signal (z-score),[1],-0.178
same,glycan array binding signal (z-score),[2],-0.296
same,glycan array binding signal (z-score),[3],-0.149
same,glycan array binding signal (z-score),[4],-0.246
"SiiE (Salmonella typhimurium), A0A0H3NVH0",glycan array binding signal (z-score),[5],-1.18
same,glycan array binding signal (z-score),[6],2.35
same,glycan array binding signal (z-score),[7],3.24
same,glycan array binding signal (z-score),[8],-0.206
AgI/IIC123-GFP (Streptococcus mutans),glycan array binding signal (z-score),[9],-0.278
same,glycan array binding signal (z-score),[10],-0.189
same,glycan array binding signal (z-score),[11],-0.573
Epa22,glycan array binding signal (z-score),[1],-0.565
same,glycan array binding signal (z-score),[12],-0.12
same,glycan array binding signal (z-score),[13],0.488
"GspB (Streptococcus gordonii), Q939N5",glycan array binding signal (z-score),[14],0
"Wza (Escherichia coli), P0A930",glycan array binding signal (z-score),[15],0.769
same,glycan array binding signal (z-score),[4],0.441
Actinohivin (Actinomycete K97),glycan array binding signal (z-score),[13],0.06
"BambL (Burhholderia ambifaria), Q0B4G1",glycan array binding signal (z-score),[1],-0.211
same,glycan array binding signal (z-score),[14],3.79
same,glycan array binding signal (z-score),[16],3.14
same,glycan array binding signal (z-score),[8],-0.033
LcI (Legionella pneumophila),glycan array binding signal (z-score),[9],4.24
same,glycan array binding signal (z-score),[17],1.6
same,glycan array binding signal (z-score),[11],0.257
same,glycan array binding signal (z-score),[18],3.4
"SpGH101 (Streptococcus pneumoniae), Q8DR60",glycan array binding signal (z-score),[19],-0.216
same,glycan array binding signal (z-score),[20],0.018
